Data on 67 molecules can be found in PubChem BioAssay AID619 (University of Pittsburgh Molecular Library Screening Center, 2007).

Molecules are shown by their SMILES. The campaign covered roughly 97,000 compounds. About 520 (0.54%) were called active. For the sample, actives were picked, then their nearest neighbours and some compounds at random. Unmarked numbers belong to inactive results.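 Rule for the calls: active = inhibition of 50% or more in the single-concentration screen; inactive = inhibition below 50%.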

In this assay the target is Serine/threonine-protein kinase PLK1 (Homo sapiens) (UniProt P53350). In words: Plk1 peptide phosphorylation blockers – biochemical, TR-FRET, primary screen (AID 619).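 Note: 0% = DMSO max control and 100% = H-89 dihydrochloride min control.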 The settings on record: recombinant PLK1 kinase, at 10 µM, active compounds read high. A general note: In TR-FRET formats the signal depends on donor and acceptor labels being close together.
Serine/threonine-protein kinase PLK1 (Homo sapiens), sequence (P53350 whole entry, looked up): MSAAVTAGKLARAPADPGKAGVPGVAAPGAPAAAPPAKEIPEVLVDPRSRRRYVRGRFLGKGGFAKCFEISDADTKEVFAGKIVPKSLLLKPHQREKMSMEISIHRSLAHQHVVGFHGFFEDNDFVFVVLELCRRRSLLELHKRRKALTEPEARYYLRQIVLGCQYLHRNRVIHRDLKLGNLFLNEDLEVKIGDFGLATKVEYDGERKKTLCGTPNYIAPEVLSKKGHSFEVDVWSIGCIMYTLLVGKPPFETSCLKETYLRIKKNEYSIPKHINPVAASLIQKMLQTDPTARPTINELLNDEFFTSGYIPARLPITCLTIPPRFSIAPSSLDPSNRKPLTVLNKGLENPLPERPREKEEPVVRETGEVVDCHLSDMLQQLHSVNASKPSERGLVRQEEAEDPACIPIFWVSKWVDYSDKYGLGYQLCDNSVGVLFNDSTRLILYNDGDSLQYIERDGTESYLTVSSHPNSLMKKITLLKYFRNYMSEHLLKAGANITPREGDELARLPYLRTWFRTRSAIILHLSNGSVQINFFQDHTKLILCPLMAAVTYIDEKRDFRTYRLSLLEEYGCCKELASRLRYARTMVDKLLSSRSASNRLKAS
The term inhibition denotes the drop in the measured response relative to a control, in per cent. For the molecule `CCNC(=S)N1CCN(C(=O)c2ccco2)CC1`, the inhibition was -10.9%.
The result for `CCCC(=O)C1CCN(Cc2ccccc2)CC1` reads -5.07%; that for `COc1ccc(Oc2coc3cc(OC(=O)c4cncc(Br)c4)ccc3c2=O)cc1`, -8.95%; that for `COc1ccc(NC(=O)Cn2nnc(C(=O)NCCc3ccc(OC)c(OC)c3)c2N)cc1`, -3.12%.
Then `COc1ccc2[nH]cc(/C=C(/C#N)S(=O)(=O)c3ccccc3)c2c1`, with 0.68%.
Then `Cc1ccc2nc(SC(C)C(=O)NCc3ccco3)[nH]c2c1` (configuration not stated), with 1.32%; and `COCCCNC(=O)CN1CCN(Cc2ccccc2Cl)C1=O`, with -2.49%; and `COc1ccc(C(C(=O)NCc2ccccc2)N(Cc2cccs2)C(=O)c2cnccn2)cc1` (configuration not stated), with -8.73%.
For the molecule `Cc1ccccc1CSCCNC(=O)c1ccc(Cl)c(S(=O)(=O)N2CCOCC2)c1`, the inhibition is -1.84%.
Turning to `COc1cc(OC)c(-n2c(C)cc(C=O)c2C)cc1Cl`, the inhibition was -6.8%.
The result for `CCOC(=O)N1CCC(N(CCOC)C(=O)Nc2ccc(C)c(C)c2)CC1` reads -7.06%; that for `CC1CN(c2cc(=O)n(Cc3ccc(F)cc3)c(=O)[nH]2)CC(C)O1` (configuration not stated), 70.7% (active).
As to `Cc1ccc(CS(=O)(=O)CCC(=O)NC2CC2)cc1`, the inhibition is -7.25%.
Then `C/C(=N/NC(=O)c1ccc(NC(=O)c2ccc(F)cc2)cc1)c1ccccc1`, with -9.91%; and `COc1nc(-c2ccc(Cl)cc2)ccc1-c1noc(-c2cccs2)n1`, with -90.7%.
Then `O=C(Nc1cccc(F)c1)c1ccc(S(=O)(=O)N2CCCC2)cc1`, with 72.1% (active); and `O=C(CN1C(=O)c2ccccc2S1(=O)=O)N1CCc2ccccc21`, with -11.2%.
The result for `C=CCn1cnc2scc(-c3ccccc3)c2c1=O` reads -17.6%; that for `CC1C/C(=N/NC(=O)c2cccs2)CC(C)(C)C1` (configuration not stated), -10.1%; that for `COC(=O)C1=C(C)N=C2SC(C)C(=O)N2C1/C=C/c1ccccc1` (configuration not stated), -12.6%.
For the molecule `Cc1cc(C)c2nc(NC(=O)C3CCCO3)sc2c1` (configuration not stated), the inhibition is -2.38%.
Turning to `O=C(Nc1nnc(SCc2c(Cl)cccc2Cl)s1)C1CCCO1` (configuration not stated), the inhibition was 2.16%.
For the molecule `Cc1ccc(NC(=S)Nc2ncccc2C)c(C)c1`, the inhibition is -6.19%.
Then `CCc1c(C)nc2cc(C)[nH]n2c1=O`, with -1.93%; and `CC1Cc2ccccc2N1C(=O)c1cc2sccc2n1Cc1ccccc1` (configuration not stated), with -10.7%; and `COC(=O)C1C(=O)NCC1c1ccc(C)cc1` (configuration not stated), with -7.84%.
Take `O=C(NCCCCCCCCCNC(=O)C(F)(F)F)C(F)(F)F`: the inhibition was -9%.
Take `CN1/C(=C\C=C2\N=C(c3ccc(F)cc3)OC2=O)C(C)(C)c2ccccc21`: the inhibition is -25.2%.
The result for `O=C(CO/N=C/c1ccccc1O)NNC(=O)c1ccccc1Cl` reads -11.5%; that for `CCOC(=O)Nc1ccc2c(c1)N(C(=O)CCN1CCN(CCO)CC1)c1ccccc1CC2`, -25.9%.
Then `CSc1nc(C)nc2c1c(=O)n(C)c(=O)n2C`, with 68.3% (active); and `CC(C)=CC(=O)Nc1nnc(-c2ccc(F)cc2)s1`, with -17.5%; and `C=CCn1c(Cn2nnc3ccccc32)nnc1SCC(=O)N/N=C/c1cc(Br)cc(OC)c1O`, with -6.54%.
Then `COc1ccc(-c2nc(CS(=O)CC(=O)NCc3ccccn3)c(C)o2)cc1` (configuration not stated), with -9.42%; and `O=C(Cn1cncn1)N/N=C/c1c2ccccc2cc2ccccc12`, with -1.05%.
In the case of `O=C(/C=C/Nc1ccccc1OC(F)(F)F)C(F)(F)F`, the inhibition was -3.23%.
Turning to `Cc1c(Nc2nc3ccccc3nc2NS(=O)(=O)c2cccs2)c(=O)n(-c2ccccc2)n1C`, the inhibition is -2.91%.
Take `Cc1cccc(S(=O)(=O)CC(=O)Nc2nc(-c3ccccc3)cs2)c1`: the inhibition is -1.62%.
The result for `Cc1nc2nc(C)c(CCC(=O)N3CCN(c4ccccc4)CC3)c(C)n2n1` reads 4.83%; that for `Cn1c(=O)[nH]c(=O)c2c1nc(NCCCn1ccnc1)n2Cc1cccc(Br)c1`, 51.2% (active); that for `Cc1cc(C)c2c3c(sc2n1)C(c1ccccc1)C(C#N)=C(N)O3` (configuration not stated), -9.36%.
The result for `O=C1c2ccccc2C(=O)N1CC1c2ccccc2CCN1S(=O)(=O)c1ccccc1` (configuration not stated) reads -13.2%.
Then `CCSc1nnc(NC(=O)Cc2ccccc2OC)s1`, with -15.2%.
With `CNC(=O)CN1C(=O)c2ccccc2S1(=O)=O`, the inhibition is 58.4% (active).
Then `COc1ccc(-c2cc(C3CCN(c4ncccc4[N+](=O)[O-])CC3)[nH]n2)cc1`, with -0.7%.
Then `CC(=O)Nc1cccc(NC(=O)c2c(-c3ccccc3)noc2C)c1`, with -5.51%; and `O=C(Nc1ccccc1Cl)O/N=C(/c1ccccc1)c1ccccn1`, with -2.38%; and `CS(=O)(=O)n1nc(-c2ccccc2)nc1NCc1ccco1`, with -17.7%.
The result for `Cc1cccc(C(=O)Nc2ccccc2-c2nnn(CC(=O)Nc3ccc4c(c3)OCCO4)n2)c1` reads -19.8%.
Consider `Cc1c(Nc2cc(N3CCCC(C)C3)c3nonc3c2[N+](=O)[O-])c(=O)n(-c2ccccc2)n1C` (configuration not stated), for which the inhibition was -8.74%.
Then `Cc1ccccc1CSCCNC(=O)c1ccc(N(C)S(=O)(=O)c2ccccc2)cc1`, with 57.1% (active); and `CC1=CC(=O)C=CC1(C)C(Cl)(Cl)Cl` (configuration not stated), with -6.25%; and `CCn1c(SCC(=O)Nc2ccc(OC)c(OC)c2)nnc1-c1c[nH]c2ccccc12`, with -21.5%.
Then `Cc1[nH]n(-c2ccc([N+](=O)[O-])cc2)c(=O)c1C=NCCN1CCN(C(=O)c2ccccc2F)CC1`, with -16.1%; and `CCN(CC)C(=O)CSc1nnc(C2CCCCC2)o1`, with -6.95%.
The result for `COc1ccc(-c2nc(CS(=O)CC(=O)N3CCc4ccccc4C3)c(C)o2)cc1` (configuration not stated) reads -0.36%; that for `CCCCNC(=O)CCn1c(=S)[nH]c2cc3c(cc2c1=O)OCO3`, -10.8%; that for `CN1CCN(c2ccc(NC(=O)COc3ccc(Cl)cc3Cl)cc2)CC1`, 3%.
`O=S(=O)(c1cnccc1N1CCN(/N=C/c2ccc(Br)cc2)CC1)N1CCCCC1`: the inhibition was -2.5%.
The result for `COc1ccc(-c2nc(CS(=O)CC(=O)NCc3cccnc3)c(C)o2)cc1OC` (configuration not stated) reads 78.2% (active).
The result for `CCOC(=O)N1CCN(Cc2nc(N)nc(Nc3ccc(C)cc3)n2)CC1` reads -13.1%; that for `COc1ccc(CN(Cc2ccco2)S(=O)(=O)c2ccc(S(=O)(=O)N3CCCC3)cc2)cc1`, -1.36%.
The result for `O=c1[nH]c(CCl)nc2cc(-c3ccc(Cl)cc3)sc12` reads -15.1%; that for `COc1ccc(/C=C/C(=O)Nc2c(C)nn(C)c2C)cc1COc1ccc(Br)cc1`, -7.02%.
Consider `COC(=O)CNS(=O)(=O)c1ccc(OC)cc1`, for which the inhibition is -2.7%.
On to `CC(=O)c1ccc(OCCN2CCOCC2)cc1`, for which the inhibition was -17.4%.
`COc1ccc(NCc2nnc(SCc3ccccc3)n2-c2ccc(OC)cc2)cc1`: the inhibition was -14.5%.
